Data taken from PubChem BioAssay (NCI).
About 83,000 compounds went through this panel and 20% of them were active in at least one assay; those are over-represented in the sample as a whole.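 Assay: single dose, 48 h. Readout: percent growth (0 = no net growth; negative = cell death). Active: <10.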 Unmarked numbers belong to inactive results. Calls of active or inactive are those of the source.

Legend:
Assay in all cases: NCI-60 one-dose screen, 48 h (100 = growth as untreated, 0 = no growth, -100 = all killed)
Conditions in all cases: 10 µM
[1] = tested on: NCI-H23 lung
[2] = tested on: NCI-H226 lung
[3] = tested on: NCI-H322M lung
[4] = tested on: HOP-62 NSCLC
[5] = tested on: NCI-H460 lung
[6] = tested on: NCI-H522 lung
[7] = tested on: A549/ATCC NSCLC
[8] = tested on: 786-0 renal
[9] = tested on: COLO 205 colon
[10] = tested on: DU-145 prostate

SMILES: NC(=O)CC1(c2ccccc2)CCCCC1
- growth [1]: 103%
- growth [2]: 110%
- growth [3]: 90.9%
- growth [4]: 102%
- growth [5]: 104%
- growth [6]: 96%
- growth [7]: 116%
- growth [8]: 97.1%
- growth [9]: 103%
- growth [10]: 107%

SMILES: N#Cc1ncc(-c2ccc(C(F)(F)F)cc2)c(NCc2cc(C(F)(F)F)cc(C(F)(F)F)c2)n1
- growth [1]: 10.6%
- growth [2]: 43.8%
- growth [3]: 70.2%
- growth [4]: 39.2%
- growth [5]: 2.11% (active)
- growth [6]: 12.2%
- growth [7]: 29.2%
- growth [8]: 40.3%
- growth [9]: -24.1% (active)
- growth [10]: 28.2%

SMILES: COc1ccc(N=C2C(=Nc3ccc(OC)cc3)N(c3ccc(N(C)C)cc3)C(=S)N2c2ccc(OC)cc2)cc1
- growth [1]: 90.9%
- growth [2]: 104%
- growth [3]: 90.3%
- growth [4]: 64.3%
- growth [5]: 85%
- growth [6]: 84.8%
- growth [7]: 90.4%
- growth [8]: 12.3%
- growth [9]: 109%
- growth [10]: 85.7%

SMILES: COc1ccc2c(c1)C(=O)c1c-2c(OCCN(C)C)nc2cc(OC)c(OC)cc12
- growth [1]: 53.1%
- growth [2]: 58%
- growth [3]: 57.2%
- growth [4]: 36.1%
- growth [5]: 36.6%
- growth [6]: 42.1%
- growth [7]: 47.8%
- growth [8]: 79.1%
- growth [9]: 66.5%
- growth [10]: 52%

SMILES: COc1ccc(/C=C2/CN(C(=O)c3ccc(C)cc3)C/C(=C\c3ccc(OC)cc3)C2=O)cc1
- growth [1]: 87.6%
- growth [2]: 82.1%
- growth [3]: 90.2%
- growth [4]: 89.7%
- growth [5]: 105%
- growth [6]: 69.1%
- growth [7]: 87.9%
- growth [8]: 99.9%
- growth [9]: 97.6%
- growth [10]: 93.5%

SMILES: COc1ccc(C2=Nc3c(C)nn(-c4ccccc4)c3NC(c3ccc(Oc4ccnc5cc(Cl)ccc45)c(OC)c3)C2)cc1 (configuration not stated)
- growth [1]: 77.8%
- growth [2]: 74.3%
- growth [3]: 95.1%
- growth [4]: 113%
- growth [5]: 81.6%
- growth [6]: 62.1%
- growth [7]: 84%
- growth [8]: 89.8%
- growth [9]: 83.6%
- growth [10]: 100%

SMILES: COc1ccc2c(c1)O/C(=C\c1ccc([N+](=O)[O-])s1)C2=O
- growth [1]: 5.99% (active)
- growth [2]: 69.9%
- growth [3]: 29.7%
- growth [4]: 45.6%
- growth [5]: 2.82% (active)
- growth [6]: -72.5% (active)
- growth [7]: 33.9%
- growth [8]: 69%
- growth [9]: -30% (active)
- growth [10]: -6.02% (active)

SMILES: O=c1[nH]c(-c2ccc(Cl)cc2)nc2sc3c(c12)CCCC3
- growth [1]: 86.1%
- growth [2]: 78.1%
- growth [3]: 114%
- growth [4]: 55.7%
- growth [5]: 52.2%
- growth [6]: 82.4%
- growth [7]: 95.8%
- growth [8]: 95.7%
- growth [9]: 109%
- growth [10]: 63.9%

SMILES: CCOC(=O)N/N=C\C(C)=N\NC(=O)OCC
- growth [1]: 101%
- growth [2]: 119%
- growth [3]: 89.5%
- growth [4]: 96.3%
- growth [5]: 102%
- growth [6]: 89.2%
- growth [7]: 92.6%
- growth [8]: 101%
- growth [9]: 114%
- growth [10]: 106%

SMILES: CCOCCOCCOCCOCCOCCOCCOCCOCCOCCO (tested in a mixture with another compound)
- growth [1]: 7.79% (active)
- growth [2]: 28.2%
- growth [3]: 51.4%
- growth [4]: 24.4%
- growth [5]: 12.9%
- growth [6]: -66.5% (active)
- growth [7]: 14%
- growth [8]: 39.3%
- growth [9]: -89.7% (active)
- growth [10]: 28.1%

SMILES: Cc1cccc2c1O/C(=C\c1ccc([N+](=O)[O-])o1)C2=O
- growth [1]: -39.8% (active)
- growth [2]: -57.8% (active)
- growth [3]: 37.9%
- growth [4]: -25.6% (active)
- growth [5]: -58.5% (active)
- growth [6]: -77.4% (active)
- growth [7]: -12.2% (active)
- growth [8]: -39.5% (active)
- growth [9]: -84.3% (active)
- growth [10]: -62.7% (active)

SMILES: CC1CN(Cc2ccccc2)C(=O)NC1=O (configuration not stated)
- growth [1]: 110%
- growth [2]: 106%
- growth [3]: 122%
- growth [4]: 105%
- growth [5]: 109%
- growth [6]: 91.8%
- growth [7]: 103%
- growth [8]: 112%
- growth [9]: 108%

SMILES: COc1ccc(NC(=O)CSc2nc3ccccc3c(=O)n2CCc2ccccc2)cc1
- growth [1]: 92.2%
- growth [2]: 93.9%
- growth [3]: 81.5%
- growth [4]: 48.3%
- growth [5]: 75.5%
- growth [6]: 105%
- growth [7]: 75.1%
- growth [8]: 95.3%
- growth [9]: 95.5%
- growth [10]: 101%

SMILES: C[C@]12CC[C@@H]3c4ccc(O)cc4C[C@@H](O)[C@H]3[C@@H]1CC[C@@H]2O
- growth [1]: 110%
- growth [2]: 101%
- growth [3]: 102%
- growth [4]: 108%
- growth [5]: 108%
- growth [6]: 106%
- growth [7]: 94.6%
- growth [8]: 105%
- growth [9]: 119%
- growth [10]: 110%

SMILES: CCN(CC)CCOc1nc2ccc(OC)cc2c2c1-c1ccc(OC)cc1C2=O
- growth [1]: -30.5% (active)
- growth [2]: 16.5%
- growth [3]: -13.2% (active)
- growth [4]: 6.96% (active)
- growth [5]: -75.4% (active)
- growth [6]: -89.2% (active)
- growth [7]: -67.2% (active)
- growth [8]: 26%
- growth [9]: 15.3%
- growth [10]: -70.3% (active)

SMILES: CCN(CC)CCC(CNc1c(C)cnc2cc(Cl)ccc12)c1ccc(Cl)c(Cl)c1 (configuration not stated)
- growth [1]: 63.7%
- growth [2]: 85.9%
- growth [3]: 51.8%
- growth [4]: 68.8%
- growth [5]: 63.8%
- growth [6]: 49.2%
- growth [7]: 64.1%
- growth [8]: 60.2%
- growth [9]: -56.5% (active)
- growth [10]: 73.8%

SMILES: Cc1ccc(NC(=O)Nc2nc3ccccc3s2)cc1NC(=O)Nc1nc2ccccc2s1
- growth [1]: 89.5%
- growth [2]: 90%
- growth [3]: 97.6%
- growth [4]: 88.3%
- growth [5]: 88.5%
- growth [6]: -33.8% (active)
- growth [7]: 42.5%
- growth [8]: 97.1%
- growth [9]: 80.6%
- growth [10]: 107%

SMILES: Cc1nc2ccc(CN(C)c3ccc(C(=O)N[C@@H](CCC(=O)O)C(=O)O)s3)cc2c(=O)[nH]1
- growth [1]: 54.9%
- growth [2]: 56.1%
- growth [3]: 85.9%
- growth [4]: 28.6%
- growth [5]: 29.1%
- growth [6]: 71.9%
- growth [7]: 60%
- growth [8]: 18.3%
- growth [9]: 58.5%
- growth [10]: 52.6%

SMILES: Cc1ccc(Nc2nnc(-c3cc(-c4ccncc4)n(-c4ccccc4)n3)s2)cc1
- growth [1]: 90.5%
- growth [2]: 86.2%
- growth [3]: 98.7%
- growth [4]: 114%
- growth [5]: 56.8%
- growth [6]: 84.5%
- growth [7]: 60.5%
- growth [8]: 41.9%
- growth [9]: 73.8%
- growth [10]: 107%

SMILES: COc1ccc(/C(=C2/O[C@@H]([C@H]3COC(C)(C)O3)[C@H]3OC(C)(C)O[C@@H]23)c2cc(OC)c(OC)c(OC)c2)cc1O
- growth [1]: 81.2%
- growth [2]: 113%
- growth [3]: 91.5%
- growth [4]: 91.3%
- growth [5]: 104%
- growth [6]: 51.8%
- growth [7]: 80.1%
- growth [8]: 86.3%
- growth [9]: 121%
- growth [10]: 45.6%

SMILES: CC(=O)c1cc(Br)ccc1O
- growth [1]: 105%
- growth [2]: 101%
- growth [3]: 127%
- growth [4]: 118%
- growth [5]: 105%
- growth [6]: 87.4%
- growth [7]: 107%
- growth [8]: 104%
- growth [9]: 121%
- growth [10]: 114%

SMILES: O=C(CC(C(=O)c1ccccc1)N1CCOCC1)c1ccccc1 (configuration not stated)
- growth [1]: 97.4%
- growth [2]: 90.3%
- growth [3]: 109%
- growth [4]: 106%
- growth [5]: 102%
- growth [6]: 74.7%
- growth [7]: 91.9%
- growth [8]: 98.8%
- growth [9]: 58.5%
- growth [10]: 101%

SMILES: O=C1NC(=O)N(Cc2ccccc2)CC1Br (configuration not stated)
- growth [1]: 52.6%
- growth [2]: 83.2%
- growth [3]: 104%
- growth [4]: 79.2%
- growth [5]: 96.7%
- growth [6]: -9.22% (active)
- growth [7]: 102%
- growth [8]: 63%
- growth [9]: 64.9%
- growth [10]: 104%

SMILES: COc1cc2c(cc1OCCCN1CCN(c3ncnc4ccccc34)CC1)N=CC1CCCN1C2=O (configuration not stated)
- growth [1]: -8.7% (active)
- growth [2]: -50.1% (active)
- growth [3]: -3.85% (active)
- growth [4]: 4.07% (active)
- growth [5]: 8.4% (active)
- growth [6]: -37.7% (active)
- growth [7]: -2.44% (active)
- growth [8]: 7.51% (active)
- growth [9]: -42% (active)

SMILES: CCN(CC)CCCC(C)Nc1ccc2ccc(Cl)cc2n1 (configuration not stated)
- growth [1]: 98.5%
- growth [2]: 93.1%
- growth [3]: 102%
- growth [4]: 86.9%
- growth [5]: 102%
- growth [6]: 92%
- growth [7]: 98.3%
- growth [8]: 93.8%
- growth [9]: 95.7%
- growth [10]: 114%

SMILES: N=C(N)c1ccc(-c2ccc(-c3ccccc3)o2)nc1
- growth [1]: 101%
- growth [2]: 90.4%
- growth [3]: 91.7%
- growth [4]: 91.8%
- growth [5]: 90.3%
- growth [6]: 93.8%
- growth [7]: 77.8%
- growth [8]: 90.7%
- growth [9]: -13% (active)
- growth [10]: 103%

SMILES: CC1(O)CCC2CC3OC3(C)CCC3OC3(C)CCC1C2(C)C (configuration not stated)
- growth [1]: 105%
- growth [2]: 108%
- growth [3]: 114%
- growth [4]: 98.8%
- growth [5]: 112%
- growth [6]: 98.1%
- growth [7]: 90.7%
- growth [8]: 99.7%
- growth [9]: 106%
